Bioassay records (PubChem)
Shiga inhibitor: Shiga toxin inhibition. Vero cells, Shiga toxin protein synthesis inhibition reporter. inhibition, % at 38.7 µM. 9.2% of 290,000 active. AID 2315; in the data active = inhibition mostly above about 28%, no sharp cut-off; inactive = mostly below about 43%; note: 0% is about no effect
NS1 function inh: influenza NS1 inhibition. Potency, µM (top dose mostly 46.1 µM), inactives show top-dose activity, positive = more growth. 0.4% of 270,000 active. AID 2326; calls by dose curve; note: potency is the fitted concentration of half-maximal effect; actives are rising curves; nearly all actives have a fitted effect of over 50% in size
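A cell-based growth assay was used: compounds that relieve NS1-induced slow growth of budding yeast raise OD600. Assay medium was yeast nitrogen base with ammonium sulphate and -URA supplement, pH 6.0, with 2% galactose.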
Pf growth 48h: P. falciparum growth inhibition at 48 hours (one generation) | P. falciparum luciferase growth in erythrocytes, 48 h | Potency, µM (top dose mostly 28.7 µM), for the others: at the highest dose activity change, negative = inhibition, usual class: inhibitors | 5.9% of 310,000 active; note: potency is the fitted concentration of half-maximal effect; % is set by controls: 0 for no effect and ±100 for the full control effect
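Luminescence readout; reporter = integrated firefly luciferase in P. falciparum. RBC culture at 2% hematocrit, 0.1% parasitemia final, 37 C/5% CO2; decreased signal taken as growth inhibition.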
Pf growth 96h: P. falciparum growth inhibition at 96 hour, primary screen for plastid delayed-death inhibitors; P. falciparum luciferase reporter growth, 96 h; Potency, µM (highest dose often 28.7 µM), inactives show at the highest dose activity change, negative = inhibition, usual class: inhibitors; 6.9% of 320,000 active; note: potency is the fitted concentration of half-maximal effect; % is set by controls: 0 for no effect and ±100 for the full control effect
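Erythrocytes infected with luciferase-expressing P. falciparum were dispensed at 2% hematocrit and 0.05% parasitemia (final), then incubated with compounds 96 hours at 37 C in 5% CO2. Luminescence after detection reagent addition reported growth.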
Cycloheximide cs: counter-screen for Shiga toxin inhibitors: cycloheximide protein synthesis inhibition | cell reporter, cycloheximide protein synthesis inhibition counterscreen | max response, % | 12% of 300,000 active; in the data active = max response mostly above about 13%, no sharp cut-off; inactive = mostly below about 14%; note: read at 38.3 µM for the half of the compounds with a filed dose; 0% is about no effect
An asterisk follows results filed as active; ? = inconclusive; nt = no result given; [ ] = another dose, or the depositor's remark. An excerpt weighted towards active compounds, which were near 21% of everything screened. Unless noted, calls come from the whole dose curve; as a rule, active = well fitted inhibition curve with a large enough effect; inconclusive = small, poorly fitted or top-dose-only effect, or another doubt; inactive = no such curve, though single readings can be large or run the other way.

SMILES	Shiga inhibitor	NS1 function inh	Pf growth 48h	Pf growth 96h	Cycloheximide cs
COCCNC(=S)N(Cc1cc2cc(C)ccc2n2nnnc12)C1CCCC1	-8	nt	-29%	-13%	-1
O=C(CSc1nnc(-c2ccco2)n1Cc1ccccc1)OC1CCCCC1	84*	-61%	161%	nt	24*
CN(CC(=O)Nc1cccc(F)c1)C(=O)CCCn1c(=O)oc2ccccc21	nt	nt	16%	-9%	nt
Cc1ccsc1C1Nc2ccccc2-c2nc3ccccc3n21 (stereo not given)	132*	-32%	59%	82%	76*
O=C(CN1C(=O)S/C(=C/c2ccccn2)C1=O)N1CCOCC1	23	-2%	-8%	?	10
CN(C)C(=O)Oc1ccc(-c2cn3cc(C(F)(F)F)ccc3n2)cc1	41*	9%	110%	123%	20
COc1cc(C(CCN2CCCCC2)c2c(OC)cc(OC)c3c(-c4ccccc4)cc(=O)oc23)cc(OC)c1OC (stereo not given)	-23	-6%	10µM*	5.9µM*	-14
O=C(COC(=O)C1CCN(S(=O)(=O)c2cccc3cccnc23)CC1)c1ccccc1	-12	9%	-3%	?	1
COc1cc(-c2nc(C(=O)NCC3CCCO3)cc3c2[nH]c2ccccc23)cc(OC)c1OC (stereo not given)	2	-11%	?	6.6µM*	-3
Cc1ccc(NC(=O)C(=O)NCCN2CCN(S(=O)(=O)c3ccccc3)CC2)cc1C	-9	5%	-2%	26%	-3
COc1ccccc1-c1cc(C(F)(F)F)n2ncc(C(=O)N3CCc4ccccc4C3)c2n1	-17	6%	2.3µM*	?	-2
Cc1ccc(C)c(C(=O)O/N=C(\N)c2ccc(Br)cc2)c1	31	-67%	nt	-3%	21
CC(C)(C)c1ccc(OCC(=O)Nc2ccc(-c3nc4cccnc4o3)cc2)cc1	12	15%	39%	?	9
CCSc1nnc(-c2ccccc2NC(=O)CC)c(=O)[nH]1	-10	2%	-18%	4.7µM*	-4
O=C(CSc1nnc(-c2ccncc2)n1Cc1ccco1)OC1CCCCC1	-9	-1%	-3%	nt	15
CCOC(=O)N1CCC(NC(=O)c2ccc3c(c2)N(Cc2ccc(F)cc2)CCS3)CC1	0	23%	4.7µM*	?	4
O=C(O)CC1CCCC(c2ccccc2)C1=O (stereo not given)	-2	-8%	-6%	13µM*	1
O=C(NCc1ccccc1)C(=O)NCC(c1ccco1)N1CCOCC1 (stereo not given)	-13	3%	0%	42%	-3
Cc1cccc(C(=O)Nc2ccc3c(c2)nc(C)n3C)c1	41*	2%	202%	424%	39*
CC12CCC(=O)N1C(C(=O)NNC(=O)c1ccccc1F)CS2 (stereo not given)	nt	nt	-17%	7%	nt
CCOC(=O)N/N=C(\C)c1ccc(-n2cnnn2)cc1	2	nt	6%	-43%	5
Cc1ccc(OCCn2cnc(Cl)c2Cl)cc1	35	-12%	-20%	?	2
COc1cc(C(F)(F)F)nc(-c2ccccn2)n1	-6	1%	0%	50%	-2
COc1cccc(CN(CC2CCCO2)S(=O)(=O)c2ccc(S(=O)(=O)N(C)C)cc2)c1 (stereo not given)	19	-5%	-20%	nt	-3
CC1CC(=O)C2=C(C1)OC(N)=C(C#N)C2c1coc2ccccc2c1=O (stereo not given)	10	2%	3%	-18%	5
SMILES	Shiga inhibitor	NS1 function inh	Pf growth 48h	Pf growth 96h	Cycloheximide cs
CS(=O)(=O)N1CCc2cc(NC(=O)c3ccc(Cl)cc3Cl)ccc21	44	nt	-5%	-27%	21*
CSc1ccccc1NC(=O)c1cnccn1	22	-6%	-3%	11%	21*
CC(C)c1ccc(C2c3[nH]c4ccccc4c3C[C@H]3C(=O)N(c4ccccc4C(=O)N4CCC[C@H]4C(=O)O)C(=O)N23)cc1 (stereo not given in full)	14	-8%	6.6µM*	?	8
Cc1ccc(S(=O)(=O)N2CCN(C(=O)c3ccc4ccccc4n3)CC2)c(C)c1	nt	nt	57%	-15%	nt
COc1ccc(OC)c(S(=O)(=O)NCC(c2ccco2)S(=O)(=O)c2ccccc2)c1 (stereo not given)	nt	nt	-5%	-19%	nt
COc1ccc(CCN(Cc2nc(-c3ccccc3)no2)Cc2nc(-c3ccccc3)no2)cc1OC	4	3%	-7%	-6%	3
O=C(Nc1cccc(Cl)c1)Nc1nnc(-c2ccncc2)s1	28	-24%	12µM*	5.2µM*	-1
